Bioassay records: PubChem, National Center for Advancing Translational Sciences (NCATS)
Most compounds without a hit are left out; they make up all but 11% or so of the library.
PNC assembly inh = perinucleolar compartment assembly inhibition. activity change (PNC), negative = inhibition, % at 10 µM. 3.1% of 140,000 active. PC3M PTB-GFP, PNC prevalence imaging, 16 h; hits give low values;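 active = readout at or below -70, meaning at least 70% loss of cells showing the perinucleolar compartment, a nuclear body marking cancer cells; inconclusive = readout between -30 and a set limit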
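Read-out is percentage of cells bearing a perinucleolar compartment, from automated 20x imaging of fixed, Hoechst-stained PC3M PTB-GFP cells. Cells were seeded 4 h, then exposed 16 h to compound (23 nl of library stock) in duplicate plates.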
HPGD block = HPGD (human) dehydrogenase inhibition. AID 894. 4.3% of 150,000 active. P15428. purified HPGD, NADH fluorescence kinetic, PGE2 substrate. Potency, µM, hits mostly inhibitors
Target sequence (P15428 whole entry, looked up): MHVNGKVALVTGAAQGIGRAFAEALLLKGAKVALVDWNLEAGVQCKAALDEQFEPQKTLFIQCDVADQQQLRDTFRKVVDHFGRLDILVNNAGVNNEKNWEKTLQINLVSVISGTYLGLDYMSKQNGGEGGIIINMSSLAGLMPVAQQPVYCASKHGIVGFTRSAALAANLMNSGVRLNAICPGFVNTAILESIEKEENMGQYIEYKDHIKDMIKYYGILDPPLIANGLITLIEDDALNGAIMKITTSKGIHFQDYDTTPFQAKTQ
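20 nM HPGD preincubated 15 min at room temperature with compound in 50 mM Tris-HCl pH 8, 0.01% Tween 20. Started with 1 mM NAD+ and 30 uM prostaglandin E2; NADH fluorescence (360/450 nm) read 5 times over 30-s intervals, last minus first.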
IMPase cell inh = cell-permeable inhibitors of inositol monophosphatase (IMPase). P97697. CHO-M1 cells, IP1 accumulation, HTRF TR-FRET ratio. inhibition (IP1 accumulation), % at 46.1 µM. 120,000 tested, under 10 active; active = well fitted curve in the direction sought with a large enough effect in the signal ratio, not every such curve was filed as active; inconclusive = small, poorly fitted or top-dose-only effect, or a change in a side signal; inactive = no such curve, though single readings can be large or run the other way; the % refers to the signal ratio;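 also: cells stimulated with carbachol in lithium chloride buffer; higher means more IMPase inhibition seen as more IP1 and lower FRET ratio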
Target sequence (P97697 whole entry, looked up): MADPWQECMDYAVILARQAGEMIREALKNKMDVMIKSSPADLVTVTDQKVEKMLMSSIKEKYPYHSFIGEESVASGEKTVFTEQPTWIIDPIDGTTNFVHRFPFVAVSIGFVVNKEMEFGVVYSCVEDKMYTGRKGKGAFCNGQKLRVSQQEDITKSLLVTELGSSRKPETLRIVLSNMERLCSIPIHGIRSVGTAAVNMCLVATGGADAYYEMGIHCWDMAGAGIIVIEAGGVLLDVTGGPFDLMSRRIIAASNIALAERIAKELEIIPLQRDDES
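Seeded CHO-M1 cells were dosed with compound at up to 46 uM, stimulated with carbachol for 30 min, then lysed in IP-One detection reagents. Higher IP1 lowers the TR-FRET signal.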
IMPase Li inh = membrane-permeable IMPase blocker, potentiated with lithium | AID 1457 | 0.35% of 210,000 active | Potency, µM (series often up to 59.4 µM), usual class: inhibitors | CHO-M1 cells, IP1 TR-FRET (IP-One), carbachol + lithium; active = well fitted inhibition curve with a large enough effect; inconclusive = small, poorly fitted or top-dose-only effect; inactive = no such curve, though single readings can be large or run the other way;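 also: IP1 builds up when IMPase is blocked and the TR-FRET signal falls; nearly all actives have a fitted effect of over 50% in size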
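CHO cells stably expressing M1 receptor (2000/well, cultured 16–30 h) treated 30 min at 37C with compound plus low lithium. Cytosolic IP1 by TR-FRET (665/620 ratio and 620 channel) after 10 min lysis; AC50 by Hill fit.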
ALDH1A1 inh = ALDH1A1 (human) enzyme inhibition; Purified ALDH1A1, NADH fluorescence, propionaldehyde substrate; Potency, µM (highest dose often 75.3 µM), usual class: inhibitors; 7.3% of 220,000 active; AID 1030
Each line names hits and unclear results; the compound was inactive in the other large screens; ! = a repeat was not active. Unless noted, calls follow the shape of the dose curve; as a rule, active = well fitted inhibition curve with a large enough effect (not every such curve was filed as active); inconclusive = small, poorly fitted or top-dose-only effect, or another doubt; inactive = no such curve, though single readings can be large or run the other way.

CC(=O)c1ccc(NC(=O)CN2C(=O)/C(=C/C=C/c3ccccc3)SC2=S)cc1	none (no result: IMPase cell inh)
CC(C)(C)c1ccc(S(=O)(=O)NCCc2ccncc2)cc1	PNC assembly inh inconclusive, IMPase cell inh inconclusive, ALDH1A1 inh inconclusive
Cc1ccc2nc(SCc3nnc(-c4ccccc4)o3)[nH]c2c1	HPGD block inconclusive
O=C(O)C1CC=CCC1C(=O)Nc1cccc(Cl)c1 (centres undefined)	ALDH1A1 inh 17.8µM
Nc1nc(NCC2CCC(CNS(=O)(=O)c3cccc4ccccc34)CC2)nc2ccccc12 (centres undefined)	HPGD block inconclusive, ALDH1A1 inh inconclusive (no result: PNC assembly inh, IMPase cell inh)
CCOC(=O)c1sc2nc(N3CCOCC3)c3c(c2c1N)CCC3	PNC assembly inh -96, HPGD block inconclusive, ALDH1A1 inh inconclusive
O=C(COC(=O)c1ccccc1)Nc1ccc(Cl)cn1	none (no result: PNC assembly inh, HPGD block, IMPase cell inh)
CCC1(C(=O)c2ccc(Cl)cc2)C2c3ccccc3OC(=O)C21C(=O)Nc1ccccc1 (centres undefined)	none
Cn1cccc1C(=O)N1CCC2(CCCN(c3ncccn3)C2)CC1	none (no result: PNC assembly inh, IMPase cell inh)
CCCc1nc2ccccc2c(=O)n1/N=C/c1ccc(O)cc1	none
CC1(C)CC(=O)C(/C=N/n2c(C(F)(F)F)nc3ccccc3c2=O)=C(O)C1	PNC assembly inh inconclusive, ALDH1A1 inh 25.1µM
O=C(NC1CCCCC1)C1CCN(C(=O)c2ccc(-c3ccccc3)cc2)CC1	none (no result: PNC assembly inh, HPGD block, IMPase cell inh)
Cc1cc(C)c(NC(=O)COC(=O)/C=C/c2cccs2)c(C)c1	none (no result: IMPase cell inh)
CC(C)NC(=O)c1sc2nc3c(c(-c4cccs4)c2c1N)CN(C)CC3	IMPase cell inh inconclusive
COc1nc(N(c2ccccc2)c2ccccc2)nc(-n2ccnc2)n1	ALDH1A1 inh 1.4µM
CCCOC(=O)Nc1cc(OC)ccc1[N+](=O)[O-]	none (no result: PNC assembly inh, HPGD block, IMPase cell inh)
CCN(N=O)[C@@H](Cc1ccccc1)CN(N=O)[C@@H](Cc1ccccc1)CN(C)N=O	none (no result: PNC assembly inh, HPGD block, IMPase cell inh)
COc1nc(NCCO)nc(Nc2ccc([N+](=O)[O-])cc2)n1	HPGD block 20µM, ALDH1A1 inh inconclusive
O=C(Cc1ccccc1)NNC(=S)Nc1ccccc1	none (no result: PNC assembly inh, HPGD block, IMPase cell inh)
CC(C)C(=O)Nc1ccc(C(=O)c2ccccc2)cc1	PNC assembly inh inconclusive, HPGD block 14µM, ALDH1A1 inh inconclusive
CCCCNC(=O)C(=O)N/N=C/c1ccc(OCC(=O)Nc2cccc(OC)c2)c(OC)c1	PNC assembly inh inconclusive, HPGD block inconclusive, ALDH1A1 inh inconclusive (no result: IMPase cell inh)
COc1cc(CN2CCNC(=O)C2CC(=O)NCCC2=CCCCC2)cc(OC)c1 (centres undefined)	ALDH1A1 inh 20µM (no result: PNC assembly inh, HPGD block, IMPase cell inh)
O=[N+]([O-])c1ccc2[nH]c(O)c(N=NC(=S)NCC3CCCO3)c2c1 (centres undefined)	ALDH1A1 inh 0.79µM (no result: IMPase cell inh)
COc1ccc(-n2c(=O)/c(=C\c3cccs3)s/c2=C(/C#N)C(=O)N2CCN(C)CC2)cc1	ALDH1A1 inh 7.1µM (no result: PNC assembly inh, HPGD block, IMPase cell inh)
C=C(C(C)=O)C(O)c1cccc(Br)c1 (centres undefined)	none (no result: PNC assembly inh, IMPase cell inh)
COc1ccc(CN(C2CCCCC2C)S(=O)(=O)c2ccc(S(=O)(=O)N(C)C)cc2)cc1OC (centres undefined)	PNC assembly inh inconclusive, ALDH1A1 inh 3.5µM
COc1cc(C(=O)NNC(=O)c2cc(C)[nH]n2)cc(OC)c1OC	none (no result: PNC assembly inh, HPGD block, IMPase cell inh)
COc1ccc(C2NC(=S)N3C(c4ccc(OC)cc4)NC(=S)N23)cc1 (centres undefined)	HPGD block inconclusive, ALDH1A1 inh 11µM
NC(=O)C1CCN(C2=C(Cl)C(=O)c3ccccc3C2=O)CC1	HPGD block 14µM, ALDH1A1 inh inconclusive
Cc1ccc(C(=O)C2=C(O)C(=O)N(Cc3ccccc3)C2c2cccnc2)o1 (centres undefined)	PNC assembly inh inconclusive, IMPase cell inh inconclusive, IMPase Li inh 10µM
Cc1ccc2nc(N3C(=O)C(O)=C(C(=O)c4ccco4)C3c3cccs3)sc2c1 (centres undefined)	HPGD block 14µM, IMPase Li inh inconclusive, ALDH1A1 inh inconclusive
O=C(O)CCCCCNc1nc2ncn(Cc3ccccc3)c2c(=O)[nH]1	PNC assembly inh inconclusive, ALDH1A1 inh inconclusive
Nc1ncnc2c1c(I)cn2C1OC(CO)C(O)C1O (centres undefined)	ALDH1A1 inh 8.9µM! (no result: PNC assembly inh, IMPase cell inh)
Cc1csc(SCc2ccc(C(=O)O)cc2)n1	PNC assembly inh -111
Cc1ccc(-c2ccc(/C=C3\C(=O)ON=C3c3ccccc3)o2)c([N+](=O)[O-])c1	HPGD block 1.26µM, ALDH1A1 inh 8.91µM
CC1CCCC(NC(=O)COC(=O)CN2C(=O)C3CCCCC3C2=O)C1C (centres undefined)	ALDH1A1 inh 25µM
CC1=C(C(=O)OC2CCCC2)C(c2c(F)cccc2Cl)CC(=O)N1 (centres undefined)	none (no result: PNC assembly inh, HPGD block, IMPase Li inh, ALDH1A1 inh)
CN(C)CCN1C(=O)C(O)=C(C(=O)c2cc3ccccc3o2)C1c1ccccn1 (centres undefined)	PNC assembly inh inconclusive, IMPase Li inh inconclusive
